# Activity calls are given as the source filed them.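 The calls were made as follows, unless noted: active = compounds giving at least 50% inhibition in the cell-based MKP-3 phosphatase rescue imaging test; inactive = the rest.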
# Columns and labels:
# [1] = inhibitors of TNFa-induced NFkB p65 translocation, primary screen, imaging, HUVEC, MLSMR starter and 10KST1 sets (AID 438;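 active = inhibition above 20% together with a positive visual image hit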;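 also: compound added about 3h40 before a 20 min TNFalpha stimulation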;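 as to inhibition: signal is the nuclear over cytoplasmic p65 intensity ratio per well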); conditions: HUVEC TNFa-induced p65 nuclear translocation; cell count: measured here: nuclei count (cytotoxicity indicator), at 2.08 µM; inhibition: at 2 µM, stronger effect = higher value, 0% TNFa-plus-vehicle, 100% no-TNFa wells
# [2] = inhibitors of mutant huntingtin aggregation, primary screen, imaging, exon1htt(103Q)mCFP cells, high-content imaging (AID 483;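 active = visual image review flags a hit and inhibition of aggregation exceeds 20%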;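 also: compound exposure lasted 3 days before fixation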;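 as to nuclei count: percent of the per-plate median nuclei count of sample wells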); conditions: exon1htt(103Q)mCFP cell line, aggregate imaging, at 2 µM; inhibition of aggregation: stronger effect = higher value; nuclei count: measured here: cell count, toxicity
# [3] = inhibitors of E-selectin induction by TNFa, primary screen, imaging, HUVEC, immunofluorescence, MLSMR starter and 10KST1 sets (AID 487;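 active = visually confirmed hit in the image check and inhibition above 20%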;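 as to inhibition: signal is fraction of cell area covered by stained E-selectin grains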;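 as to nuclei count: 100% = median nuclei count of all wells on the same plate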); conditions: HUVEC TNFalpha-induced E-selectin immunofluorescence imaging, at 2 µM; inhibition: stronger effect = higher value; nuclei count: measured here: cell number, toxicity
# [4] = DUSP6 inhibitors restoring Erk phosphorylation by chemical complementation, primary imaging in DUSP6-transfected HeLa (AID 609); conditions: HeLa MKP-3 transfected, phospho-Erk imaging KS statistic, at 10 µM, cells stimulated with TPA for 15 min;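 as to inhibition: phospho-Erk level distribution per well compared with pooled transfected vehicle control wells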
# [5] = biological target: Dual specificity protein phosphatase 6 (Homo sapiens) (UniProt Q16828); assay: as above; conditions: HeLa MKP-3 transfected, phospho-Erk imaging KS statistic; at 10 µM; stronger effect = higher value; cells stimulated with TPA for 15 min
# [6] = biological target: Voltage-gated potassium channel subunit beta-2 (Rattus norvegicus) (UniProt P62483); assay: KvBeta enzyme negative modulators, primary screen, biochemical, NADPH fluorescence (AID 622;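 active = fluorescence slope higher than the sample average by over 3 SD, cut at about -0.22 in these data, passing the limit was not always enough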;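 also: slope of raw intensity against log time taken from 70 to 1610 s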); conditions: recombinant KvBeta, 4-cyanobenzaldehyde reduction, at 10 µM, stronger effect = higher value
# [7] = biological target: Voltage-gated potassium channel subunit beta-2 (Rattus norvegicus) (UniProt P62483); assay: KvBeta positive modulators, primary screen, biochemical, NADPH fluorescence (AID 623;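 active = NADPH fluorescence slope more negative than the mean of all samples by about 3 SD, 99.7% confidence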;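 also: fluorescence intensity change per second fitted from 20 to 320 s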); conditions: Recombinant KvBeta, NADPH fluorescence decrease slope, 10 min; at 10 µM; stronger effect = lower value
# [8] = biological target: Muscarinic acetylcholine receptor M4 (Homo sapiens) (UniProt P08173); assay: compounds altering M4/GIRK thallium flux, either direction, primary screen, M4 allosteric agonist project, cell-based, HEK293 M4/GIRK, BTC-AM (AID 625;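 active = fluorescence slope after compound addition differing from the mean of all tested samples at 99.7% confidence, mostly higher but some lower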;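 also: thallium influx through GIRK channels coupled to M4 in HEK293 cells with BTC-AM dye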); conditions: at 10 µM, actives lie on both sides
# [9] = inhibitors of larval lipid processing in zebrafish, primary screen, whole organism, PED6 fluorescence, gall bladder and intestine (AID 686;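 active = a full or partial loss of lipid-probe fluorescence in the fish gall bladder, intestine or both, judged by eye; inactive = no fluorescence loss, or compound toxic to the fish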;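 also: larvae 5 to 7 days old with five fish per well; signal comes from phospholipase A2 cleavage of quenched PED6 carried via bile; overnight exposure to compound and PED6 before scoring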); conditions: Zebrafish larvae PED6 lipid processing, fluorescence scoring; screened at 20 µM (by protocol)
# [10] = inhibitors of Chlamydomonas gravitaxis, primary screen, whole organism, Chlamydomonas reinhardtii, WT vs cilia-less mutant, absorbance, 96-well (AID 463189;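 active = inhibition at or above 50% relative to wild type and mutant plate controls; inactive = inhibition below 50%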;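 also: 0% = wild type cc124 cells in DMSO and 100% = ciliumless bld1 mutant cells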); conditions: OD600 absorbance, 2 days, at 10 µM, stronger effect = higher value
# [11] = inhibitors of Sendai virus-induced IRF3 signaling, primary screen, TLR/RLR signaling modifier project, cell-based, Sendai virus stimulus, luciferase, 10K MLSCN set (AID 602276;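 active = inhibition at or above 50% at 10 µM; inactive = inhibition below 50%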;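 also: firefly luciferase from ISG56 promoter only with Renilla not read in this screen; 0% = Sendai virus plus DMSO and 100% = medium plus DMSO without virus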); conditions: HEK293 RL24 IRF3 luciferase reporter, at 10 µM, stronger effect = higher value
# [12] = inhibitors of poly I:C-induced TLR3 signaling, primary screen, cell-based, poly I:C stimulus, luciferase, 10K MLSCN set (AID 602277;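 active = inhibition of the reporter signal at or above 50%; inactive = inhibition below 50%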); conditions: HEK293-TLR3 RL24 IRF3 luciferase reporter, at 10 µM, stronger effect = higher value
# [13] = measured here: cell density z-score
# [14] = measured here: nuclear c-Myc green intensity z-score
# [15] = measured here: nuclear pErk red intensity z-score, stronger effect = higher value
# Voltage-gated potassium channel subunit beta-2 (Rattus norvegicus), sequence (P62483 whole entry, looked up): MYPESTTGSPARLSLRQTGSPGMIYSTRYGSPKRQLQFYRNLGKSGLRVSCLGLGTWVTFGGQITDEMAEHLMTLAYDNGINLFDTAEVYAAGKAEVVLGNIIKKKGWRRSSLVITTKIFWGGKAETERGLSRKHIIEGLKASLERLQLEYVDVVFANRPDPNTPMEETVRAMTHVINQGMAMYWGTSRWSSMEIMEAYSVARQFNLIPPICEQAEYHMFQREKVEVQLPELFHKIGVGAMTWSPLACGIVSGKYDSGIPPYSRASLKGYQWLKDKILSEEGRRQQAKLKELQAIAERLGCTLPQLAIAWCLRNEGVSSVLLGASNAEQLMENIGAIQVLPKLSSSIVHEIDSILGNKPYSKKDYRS
# Dual specificity protein phosphatase 6 (Homo sapiens), sequence (Q16828 whole entry, looked up): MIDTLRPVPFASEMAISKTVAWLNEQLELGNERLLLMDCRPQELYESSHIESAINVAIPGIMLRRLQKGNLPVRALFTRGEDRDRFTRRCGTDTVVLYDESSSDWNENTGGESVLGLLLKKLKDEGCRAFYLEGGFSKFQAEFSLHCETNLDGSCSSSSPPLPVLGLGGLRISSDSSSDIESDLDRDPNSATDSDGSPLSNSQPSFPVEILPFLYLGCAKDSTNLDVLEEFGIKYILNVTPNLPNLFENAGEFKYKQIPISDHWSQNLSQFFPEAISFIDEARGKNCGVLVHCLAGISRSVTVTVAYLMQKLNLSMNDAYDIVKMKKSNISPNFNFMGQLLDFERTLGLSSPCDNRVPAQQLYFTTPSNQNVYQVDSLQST
# Muscarinic acetylcholine receptor M4 (Homo sapiens), sequence (P08173 whole entry, looked up): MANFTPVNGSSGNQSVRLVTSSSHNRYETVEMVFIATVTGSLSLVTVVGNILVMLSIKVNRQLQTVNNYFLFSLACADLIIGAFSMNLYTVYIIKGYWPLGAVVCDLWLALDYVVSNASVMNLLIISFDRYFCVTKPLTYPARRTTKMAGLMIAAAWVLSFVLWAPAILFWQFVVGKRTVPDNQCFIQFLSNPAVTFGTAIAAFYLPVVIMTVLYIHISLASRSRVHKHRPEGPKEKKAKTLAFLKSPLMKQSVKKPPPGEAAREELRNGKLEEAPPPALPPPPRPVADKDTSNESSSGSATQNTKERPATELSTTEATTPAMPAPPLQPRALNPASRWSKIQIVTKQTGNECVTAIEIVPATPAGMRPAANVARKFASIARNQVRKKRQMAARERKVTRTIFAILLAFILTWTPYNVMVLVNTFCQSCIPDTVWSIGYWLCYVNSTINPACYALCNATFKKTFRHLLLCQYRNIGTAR
SMILES,cell count [1],inhibition [1],inhibition of aggregation [2],nuclei count [2],inhibition [3],nuclei count [3],"z-score [4, 13]","z-score [4, 14]","z-score [4, 15]",inhibition [5],fluorescence slope [6],NADPH fluorescence slope [7],fluorescence slope [8],outcome [9],inhibition [10],inhibition [11],inhibition [12]
CCOC(=O)c1ccc(CC2S/C(=C(\C#N)C(C)=O)NC2=O)cc1 (stereo unspecified),508,-6.4% (inactive),-13.4% (inactive),100%,-87.6% (inactive),145%,1.03,-0.573,0.337,13.4% (inactive),-0.384 (inactive),-4.5e-05 (inactive),0.00533 (inactive),inactive,13.1% (inactive),6.73% (inactive),-11.5% (inactive)
COc1ccc(CCn2c(=N)c(C#N)cc3c(=O)n4ccccc4nc32)cc1,529,1.4% (inactive),-0.9% (inactive),100%,-65.9% (inactive),105%,1.77,-0.331,-0.629,24.3% (inactive),-0.447 (inactive),-1.4e-05 (inactive),0.00759 (inactive),inactive,32.6% (inactive),13.2% (inactive),2.91% (inactive)
CN(C)CC(O)COc1ccc(-c2ccc(C#N)cc2)cc1 (stereo unspecified),626,-1.5% (inactive),6.6% (inactive),89.7%,-19.8% (inactive),139%,0.638,-0.472,2.41,-2.59% (inactive),-0.371 (inactive),-4.8e-05 (inactive),0.00456 (inactive),inactive,98.7% (active),-0.588% (inactive),-4.77% (inactive)
O=C(Nc1ccccn1)NC(C(F)(F)F)C(F)(F)F,669,-2.9% (inactive),-15.1% (inactive),118%,-56% (inactive),139%,0.555,0.584,0.451,9.91% (inactive),-0.472 (inactive),-0.000163 (inactive),0.00603 (inactive),inactive,12.6% (inactive),0.13% (inactive),5.13% (inactive)
COC(=O)c1cc(=O)n2c(-c3ccc(OC)cc3)csc2n1,468,-6.9% (inactive),8.7% (inactive),104%,-46.8% (inactive),133%,-0.555,0.15,-1.12,1.98% (inactive),-0.383 (inactive),-3.1e-05 (inactive),0.00743 (inactive),inactive,-2.61% (inactive),18.2% (inactive),19.9% (inactive)
Cc1c(O)c(CN2CCCC(C)C2)cc2c3c(c(=O)oc12)CCC3 (stereo unspecified),695,-6.3% (inactive),-0.7% (inactive),102%,30.2% (inactive),136%,-0.479,2,1.18,-8.95% (inactive),-0.0135 (inactive),8.2e-07 (inactive),0.00443 (inactive),inactive,0.622% (inactive),13.6% (inactive),16% (inactive)
CCOC(=O)CC(C#N)c1cn(C)c2ccccc12 (stereo unspecified),657,-0.6% (inactive),2.2% (inactive),104%,8.5% (inactive),135%,-1.04,0.465,0.369,-7.28% (inactive),-0.46 (inactive),-3.8e-05 (inactive),0.00661 (inactive),inactive,13.1% (inactive),21.5% (inactive),28.2% (inactive)
COC(=O)C(NC(C)=O)(Nc1ccccn1)C(F)(F)F (stereo unspecified),499,-0.5% (inactive),12.2% (inactive),111%,-61.1% (inactive),121%,2.44,-0.933,-0.0238,41.5% (inactive),-0.44 (inactive),-0.000125 (inactive),0.00527 (inactive),inactive,-7.72% (inactive),12.5% (inactive),20.1% (inactive)
O=S(=O)(NCc1cccnc1)c1cccc2nsnc12,643,-2.6% (inactive),-2.4% (inactive),125%,-80.9% (inactive),137%,-0.856,1.61,0.356,-3.97% (inactive),-0.482 (inactive),-5e-05 (inactive),0.00583 (inactive),inactive,-1.56% (inactive),15.1% (inactive),21.7% (inactive)
COCc1cc(=O)[nH]c(Nc2nc3ccccc3o2)n1,597,-4.5% (inactive),5.2% (inactive),87.4%,-16% (inactive),95.2%,0.0739,-1.45,-0.93,-2.09% (inactive),-0.469 (inactive),-5.1e-05 (inactive),0.00519 (inactive),inactive,4.61% (inactive),-29.5% (inactive),-80.2% (inactive)
CC(=O)c1c(OCC(=O)O)ccc2c(C)cc(=O)oc12,717,0.3% (inactive),10.5% (inactive),97.8%,-27.6% (inactive),126%,-0.71,0.597,-0.576,5.95% (inactive),-0.455 (inactive),-6.6e-05 (inactive),0.00563 (inactive),inactive,19.8% (inactive),16.9% (inactive),17.3% (inactive)
CC1(C)CNC(=O)c2sc(N3CCOCC3)nc2C1,330,-0.5% (inactive),-17.3% (inactive),76.6%,-112% (inactive),119%,-0.682,0.266,1.71,-0.159% (inactive),-0.39 (inactive),-4.4e-05 (inactive),0.00631 (inactive),inactive,0.902% (inactive),17.2% (inactive),15.4% (inactive)
Cc1cc2c(c(=O)o1)C(Cc1ccccc1)C(C#N)=C(N)O2 (stereo unspecified),706,-3.3% (inactive),-2.1% (inactive),80.9%,-45.5% (inactive),126%,-1.29,0.225,1.32,9.61% (inactive),-0.44 (inactive),-4.7e-05 (inactive),0.00523 (inactive),inactive,9.12% (inactive),13.9% (inactive),19% (inactive)
Fc1ccc(-c2cnc[nH]2)cc1,501,0.1% (inactive),-41% (inactive),64.4%,-88.1% (inactive),109%,-1.11,0.681,-1.47,3.42% (inactive),-0.513 (inactive),-9.6e-05 (inactive),0.00534 (inactive),inactive,-0.515% (inactive),-22.9% (inactive),-37.6% (inactive)
Nc1nc(NC(=O)c2cccs2)nn1-c1ccccc1,647,-6.2% (inactive),2.6% (inactive),104%,28.5% (inactive),140%,-2.6,0.834,1.83,14.4% (inactive),-0.486 (inactive),-6.6e-05 (inactive),0.00702 (inactive),inactive,-2.85% (inactive),-31.7% (inactive),-72.3% (inactive)
CCOC(=O)CNC(=O)Nc1ccccc1C(=O)OC,676,-2.9% (inactive),-5.8% (inactive),83.8%,15.4% (inactive),119%,0.104,0.241,-0.382,-7.67% (inactive),-0.507 (inactive),-0.000189 (active),0.00626 (inactive),inactive,-5.32% (inactive),10.2% (inactive),18.3% (inactive)
c1ccc2c(c1)[nH]c1c(N3CCC4(CC3)OCCO4)ncnc12,543,-0.4% (inactive),-24.1% (inactive),94.4%,-72.3% (inactive),119%,-0.995,0.207,-1.27,-6.59% (inactive),-0.384 (inactive),-3.4e-05 (inactive),0.00574 (inactive),inactive,-1.55% (inactive),2.08% (inactive),-40% (inactive)
CN(CC(O)COc1ccc(OCC(O)CN(C)C2CCCCC2)cc1)C1CCCCC1 (stereo unspecified),605,-1.3% (inactive),-434% (inactive),67%,-149% (inactive),120%,-0.395,0.402,1.26,11.3% (inactive),-0.384 (inactive),-3e-05 (inactive),0.00666 (inactive),inactive,3.04% (inactive),-47.8% (inactive),52.7% (active)

# Source: PubChem BioAssay
